High-throughput results: PubChem BioAssay, several laboratories
Compounds with a hit are over-represented: about 10% of the library has one in this group of screens.
HCT116 PTEN-null: PTEN-deleted cell growth suppression; HCT116 PTEN-null viability, CellTiter-Glo, 60 h; active compounds read low; viability, % at 10 µM; hit rate 1.2% among 140,000;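 active means viability at or below a set limit, 4 SD under the median of all tested compounds, cut at about 3.7% in these data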;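 further: PTEN knockout HCT116 line with beta catenin targeted HCT116 as companion control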
INS promoter inh: TRM-6 insulin promoter activity inhibition | TRM-6 cells (human fetal islet line), insulin promoter-eGFP reporter, imaging; reporter expression induced with tamoxifen | inhibition, % at 2 µM | hit rate 0.9% among 130,000 | AID 1273;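 active means inhibition above the mean plus 3 SD, with well images judged a real hit on visual review, cut at about 60% in these data, passing the limit was not always enough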
bCat KO growth: beta-catenin-lacking colon tumor cell growth suppression | AID 818 | HCT116 beta-catenin knockout viability, CellTiter-Glo, 60 h; active compounds read low | hit rate 1.5% among 140,000 | viability, % at 10 µM;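 active means viability at or under a set limit, the compound median less 4 SD, cut at about 6% in these data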;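 further: 0% = Hyamine 1622 control at 20 µM and 100% = untreated cell control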
ROMK mod: modulates human ROMK potassium channel activity | P48048 | hit rate 2% among 130,000 | AID 1918 | Tet-inducible ROMK, thallium flux fluorescence; actives lie on both sides | B-score at 10 µM;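 active means signal ratio slope over the read window, or its plate-corrected B-score, at least 3 SD from the plate mean, either direction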;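 further: B-score of the F/F0 ratio slope over 7 to 12 s after thallium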
p97 ATPase inh: inhibitors of human p97 ATPase; inhibition, % at 8 µM; recombinant p97 ATPase, Kinase-Glo ATP luminescence, 3 h; P55072; hit rate 0.42% among 220,000; in the data active means inhibition above about 15%;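 further: 0% = DMSO vehicle and 100% = wells lacking enzyme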
Target sequence (P55072 whole entry, looked up): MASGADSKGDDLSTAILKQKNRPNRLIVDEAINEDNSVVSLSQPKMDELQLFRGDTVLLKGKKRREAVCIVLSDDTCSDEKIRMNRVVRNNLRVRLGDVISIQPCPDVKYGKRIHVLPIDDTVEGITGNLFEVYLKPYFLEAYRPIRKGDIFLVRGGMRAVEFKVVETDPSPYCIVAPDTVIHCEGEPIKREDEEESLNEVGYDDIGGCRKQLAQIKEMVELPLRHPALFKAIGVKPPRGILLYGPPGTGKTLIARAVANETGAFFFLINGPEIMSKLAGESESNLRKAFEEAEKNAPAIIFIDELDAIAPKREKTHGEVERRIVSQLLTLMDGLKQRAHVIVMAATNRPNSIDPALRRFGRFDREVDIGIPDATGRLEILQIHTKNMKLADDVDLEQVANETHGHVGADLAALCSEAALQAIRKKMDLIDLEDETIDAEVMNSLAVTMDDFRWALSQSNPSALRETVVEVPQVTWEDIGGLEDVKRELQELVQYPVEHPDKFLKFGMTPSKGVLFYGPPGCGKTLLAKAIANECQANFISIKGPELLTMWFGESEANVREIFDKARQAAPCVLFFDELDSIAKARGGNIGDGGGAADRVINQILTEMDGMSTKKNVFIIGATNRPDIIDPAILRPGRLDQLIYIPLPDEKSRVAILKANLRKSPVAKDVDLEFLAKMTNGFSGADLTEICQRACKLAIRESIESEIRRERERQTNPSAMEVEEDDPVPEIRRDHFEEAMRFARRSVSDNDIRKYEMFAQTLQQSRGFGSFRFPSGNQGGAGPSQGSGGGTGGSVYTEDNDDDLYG
L major viab: Leishmania major promastigote growth inhibition. AID 1063. Leishmania major promastigotes, resazurin fluorescence viability. inhibition, % at 10 µM. hit rate 9% among 200,000; in the data active means inhibition above about 50%;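 further: promastigotes grown with compound for 44 hours at 28 °C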
An asterisk follows results filed as active; nt = not tested or not shown.

SMILES	HCT116 PTEN-null	INS promoter inh	bCat KO growth	ROMK mod	p97 ATPase inh	L major viab
COc1ccccc1N1CCN(S(=O)(=O)c2ccc(Cl)s2)CC1	69.8	-48.4	68.7	-0.159	-0.1	3.9
Cc1ccc(-c2nnc(N3CC(C)OC(C)C3)c3ccccc23)cc1 (centres undefined)	nt	-33.3	nt	-0.174	0.5	35.0
CCOC(=O)N1CCC(N2CCN(c3cc(C)ccc3C)CC2)CC1	71.9	-16.2	71.8	-0.905	2.0	94.8*
CSc1ccc(/C=C(\C#N)C(=O)Nc2cccc(C)c2)cc1	100.1	nt	99.9	nt	3.9	29.8
CCC(=O)Nc1nc2ccccc2n1Cc1ccc(C)cc1	21.5	-38.9	20.9	nt	-1.2	98.7*
Cc1cc(-c2ccccc2)nc2cc(C(=O)N(Cc3ccccc3)Cc3ccccc3)nn12	60.5	51.4	61.5	nt	-8.5	53.0*
O=C(NC1CCCCC1)N(Cc1ccccc1)Cc1ccco1	80.4	-52.6	69.8	nt	-9.8	54.7*
CN1/C(=C\C(=O)C(F)F)C(C)(C)c2ccccc21	92.2	-4.5	93.6	nt	4.7	-0.3
COc1cc(/C=C(\C#N)c2nc3ccccc3[nH]2)c([N+](=O)[O-])cc1OCc1ccccc1	53.9	-2.9	64.1	-2.84	0.4	90.3*
Cc1cc(NC(=O)CCc2ccccc2)c([N+](=O)[O-])cc1C	73.1	-40.5	86.0	-0.169	-3.0	50.6*
CCCN(CCC)CCNC(=O)C1CCN(Cc2nc(-c3ccc(Cl)cc3)oc2C)CC1	2.2*	nt	2.2*	nt	-4.5	97.8*
Cc1cc([N+](=O)[O-])ccc1NC(=O)CN1C2CCC1CC(NC(=O)NC13CC4CC(CC(C4)C1)C3)C2 (centres undefined)	nt	nt	nt	-0.955	2.8	39.8
Cc1ccc(C(NC(=O)NCCCN2CCOCC2)=C(Cl)Cl)cc1F	7.6	18.9	10.7	0.234	3.9	81.3*
O=C(/C=C/c1cccc(Cl)c1)NCc1cccs1	81.4	-35.5	98.6	nt	4.5	-0.8
O=C(C1CCCN(S(=O)(=O)Cc2ccccc2)C1)N1CCc2ccccc21 (centres undefined)	83.1	10.7	81.2	-0.678	-1.2	72.8*
Cc1[nH]c2ccccc2c1/C=N/Nc1nc(Nc2ccc(F)cc2)nc(N2CCOCC2)n1	3.6*	-31.2	5.8*	nt	5.5	99.1*
Cc1cccc(-n2c(C)cc(C=C(C#N)C#N)c2C)c1	85.2	-34.5	93.0	0.173	-3.3	62.0*
O=C1C(C2=C(O)c3ccccc3C2=O)=Nc2ccccc21	2.8*	-440.0	7.6	nt	3.4	99.6*
O=C(c1ccco1)N1N=C(c2cccs2)CC1c1ccco1 (centres undefined)	nt	nt	nt	-0.3	-0.4	8.2
O=[N+]([O-])/C=C/c1cn(Cc2ccc(Cl)cc2)c2ccccc12	1.9*	2.8	10.4	-1.66	6.4	99.3*
Cc1ccc(C2C(C#N)=C(N)SC(N)=C2C#N)o1	117.3	31.2	94.3	nt	15.3*	-10.0
OC(CSc1ccccc1Cl)CN1CCN(c2ccc(F)cc2)CC1 (centres undefined)	85.8	-12.5	98.9	nt	-3.3	90.6*
C(=N\Nc1nc(Nc2ccccc2)nc(N2CCOCC2)n1)/c1c[nH]c2ccccc12	9.6	-20.0	12.7	nt	7.0	96.6*
O=C(Nc1ccccc1)c1ccccc1N=Cc1cccc(O)c1	nt	nt	nt	0.817	6.0	11.3
O=C(C1CCCN(S(=O)(=O)c2cccc3nsnc23)C1)N1CC=C(c2ccccc2)CC1 (centres undefined)	61.4	-15.2	38.1	-4.34*	4.8	11.0
SMILES	HCT116 PTEN-null	INS promoter inh	bCat KO growth	ROMK mod	p97 ATPase inh	L major viab
C=CCC(C)(NCc1ccccc1)c1ccccc1 (centres undefined)	94.4	-10.7	88.2	nt	-6.0	2.4
Cc1c(C(=O)N2CCCc3ccccc32)oc2ccc(S(=O)(=O)N3CCOCC3)cc12	68.9	nt	67.8	-2.25	-7.1	16.6
O=C(/C=C/c1cccs1)Nc1nccs1	nt	nt	nt	-0.375	-2.4	-0.3
Cc1cccc(OCC(=O)N/N=C\c2cc3c(cc2[N+](=O)[O-])OCO3)c1C	77.2	12.9	76.4	0.622	4.8	25.0
COc1ccc([N+](=O)[O-])cc1NC(=O)CCSCCc1ccccn1	nt	nt	nt	-0.455	3.2	15.9
COc1ccc(C2CC(c3cccs3)=Nc3ccccc3S2)cc1 (centres undefined)	24.5	12.5	26.4	-0.787	3.2	64.3*
CC(=O)C1C(c2ccc(F)cc2)C2C(C)=NN=C2CC1(C)O (centres undefined)	99.3	21.4	91.1	1.14	2.3	-2.9
CCc1nnc(NC(=O)CSc2nnc(-c3cc4ccccc4cc3O)n2CCOC)s1	95.2	-33.3	104.6	nt	17.0*	-9.6
O=[N+]([O-])c1ccccc1/C=N/Nc1nc(N2CCCC2)nc(N2CCCC2)n1	nt	46.7	nt	-0.00524	2.8	1.1
O=C(CC1C(=O)NCCN1Cc1cccc(Oc2ccccc2)c1)NCCCn1cccn1 (centres undefined)	nt	nt	nt	-0.533	2.0	-7.6
Cc1ccc(CS/C(Nc2ccccc2C)=C(\C#N)C(N)=O)c(C)c1	69.7	-13.7	74.4	0.391	-4.5	35.4
O=C(NC1CCN(Cc2ccccc2)CC1)c1cncc(Br)c1	nt	-45.5	nt	-0.538	-3.0	66.9*
CCC(C)c1ccc(OCCCCN2CCOCC2)cc1 (centres undefined)	86.2	nt	86.8	0.24	-4.2	97.0*
Cc1nc2cc(-c3ccc(Cl)cc3)nn2c(C)c1CCC(=O)NC(C)c1ccc2c(c1)OCCO2 (centres undefined)	52.9	5.0	53.5	0.275	1.5	98.1*
CCOC(=O)C1(Cc2ccccc2C(F)(F)F)CCN(C2CCCC2)CC1	nt	-6.2	nt	-0.162	8.0	79.8*
O=C(COc1ccccc1)NC1CCCCC1	97.8	-7.1	88.6	-0.00883	2.1	-4.5
COC(=O)c1ccc(S(=O)(=O)N2Cc3ccccc3C2)cc1	nt	-38.9	nt	0.0328	-3.9	-2.2
Cc1cc(Nc2cccc(Cl)c2)nc(NCc2ccccc2)n1	7.8	nt	7.0	0.668	5.6	100.4*
CCn1c(SCC(=O)N2CCOCC2)nc2sc3c(c2c1=O)CCCC3	102.6	nt	99.4	nt	-7.5	14.8
COc1ccc(NC(=S)N2CCCC(c3nc4ccc(C)cc4[nH]3)C2)c(OC)c1 (centres undefined)	nt	nt	nt	-0.181	3.0	99.9*
Cn1cc(CN(CCCN2CCOCC2)C(=S)Nc2cccc(Cl)c2)c2ccccc21	16.3	-78.6	20.4	-0.209	5.5	79.7*
CC(NC(=O)C1CCCC1)C1CC2CCC1C2 (centres undefined)	88.0	71.4*	89.3	0.103	4.2	-2.4
COc1ccc(NC(=O)CCOc2ccccc2)cc1	96.1	-5.4	90.6	nt	2.1	-1.4
O=C(/C=C/c1cccc(Cl)c1)Nn1c(-c2cccs2)nc2ccccc2c1=O	76.1	9.4	90.3	-0.349	5.5	-5.1
CCc1cccc(OCCCN2C(=O)NC(C)(C)C2=O)c1	92.8	nt	87.2	-0.974	-9.2	-6.5
CCOCCCn1c(=N)c(C(=O)Nc2cc(C)on2)cc2c(=O)n3ccccc3nc21	nt	37.5	nt	0.276	2.0	18.6
CNCc1ccccc1Sc1cccc2ccccc12	7.4	-48.5	15.5	nt	7.5	79.2*
Cc1nn(-c2ccccc2)c2c1C(c1ccccc1)C(C#N)=C(N)O2 (centres undefined)	92.3	nt	94.8	-2.89	13.2	3.5
